High-throughput results from PubChem.
Bcl-xL primary – inhibitors of human Bcl-xL; Q07817; GST-Bcl-xL / FITC-Bim BH3 peptide fluorescence polarization; inhibition, % at 10.9 µM; 320,000 tested, 0.7% active; AID 2129;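 active = inhibition above the mean of all tested compounds plus 3 SD, cutoff set per campaign, cut at about 30% in these data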;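 note: 0% = DMSO wells and 100% = unlabeled Bim-BH3 peptide competitor; inhibitors lower millipolarization by displacing the labeled peptide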
Target sequence (Q07817 whole entry, looked up): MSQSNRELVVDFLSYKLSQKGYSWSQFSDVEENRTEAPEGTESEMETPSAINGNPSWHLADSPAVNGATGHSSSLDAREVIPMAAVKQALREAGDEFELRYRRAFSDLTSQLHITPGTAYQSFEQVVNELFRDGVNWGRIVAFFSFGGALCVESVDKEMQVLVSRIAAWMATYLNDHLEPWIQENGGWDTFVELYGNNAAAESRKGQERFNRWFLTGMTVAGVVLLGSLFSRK
eLon inh – E. coli protease La inhibition; purified E. coli Lon protease, fluorescence polarization; inhibition, % at 7.94 µM; 360,000 tested, 0.42% active; AID 602123; in the data active = inhibition above about 13%, passing the limit was not always enough;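 note: 0% = enzyme with probe and DMSO and 100% = no enzyme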
MCL1 BIM primary – inhibitors of human MCL1 binding to BIM-BH3 peptide. GST-MCL1 / FITC-Bim-BH3 fluorescence polarization. inhibition, % at 10.9 µM. 320,000 tested, 0.68% active;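 active = inhibition above the mean inhibition of all tested compounds plus 3 SD, set per campaign, cut at about 40% in these data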;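 note: 0% = DMSO wells and 100% = unlabeled Bim-BH3 peptide control; higher means more loss of mP so more displacement of Bim peptide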
EBV gp42 inh – EBV gp42 inhibition. Fluorescence polarization binding assay, mP read-out. 220,000 tested, 0.42% active. AID 1085. Q1HVG2. inhibition, % (tested at 21.74 µM); in the data active = inhibition above about 50%
Target sequence (Q1HVG2 whole entry, looked up): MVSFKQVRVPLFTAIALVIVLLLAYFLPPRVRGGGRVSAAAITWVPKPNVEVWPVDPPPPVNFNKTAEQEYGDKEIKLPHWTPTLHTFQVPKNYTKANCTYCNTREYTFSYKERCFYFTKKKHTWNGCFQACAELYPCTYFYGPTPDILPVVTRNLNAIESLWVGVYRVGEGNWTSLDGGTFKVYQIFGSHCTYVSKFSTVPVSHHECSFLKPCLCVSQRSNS
MEX-5 binding – C. elegans MEX-5 TCR-2 RNA binding activity. activity score (negative = inhibition of binding), % at 10 µM. Q9XUB2. 300,000 tested, 0.38% active. AID 1832. MEX-5/FITC-TCR2 RNA binding, fluorescence polarization; stronger effect = lower value;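 active = inhibition past about -25% in most replicates, and total fluorescence under double the plate's negative control median, limit read from the data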;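 note: 0% = DMSO and -100% = 5 µM competing unlabeled TCR2 RNA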
GLD-1 TGE inh – GLD-1-TGE RNA interaction inhibition (C. elegans); Q17339; purified GLD-1 + fluorescein TGE RNA, fluorescence polarization; inhibition, % at 5.96 µM; 320,000 tested, 0.44% active;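 active = percent inhibition above a per-plate cutoff, the plate mean of test compounds plus 3 SD, cut at about 30% in these data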;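 note: 0% = DMSO wells with GLD-1 and probe and 100% = wells lacking GLD-1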
E coli Lon conf – confirmation of E. coli Lon protease inhibitors; purified E. coli Lon, fluorescence polarization; AID 602230; 1,400 tested, 31% active; shares compounds with eLon inh; inhibition, % at 7.94 µM; in the data active = inhibition above about 16%;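 note: 0% = enzyme with probe and DMSO and 100% = no enzyme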
Starred values were filed as active, the others as inactive. The list is not random: actives were taken first. Their share in the collection is about 1.5%.

CCOC(=O)C1=C(N)Oc2cc(O)ccc2C1c1ccc(F)cc1F (stereo not drawn) was read as Bcl-xL primary 4, eLon inh 34*, MCL1 BIM primary 4, MEX-5 binding 0, GLD-1 TGE inh 3 and E coli Lon conf -17.
For COc1ccc(NC(=O)CN2C(=O)NC(C)(c3ccc4c(c3)OCCO4)C2=O)cc1S(N)(=O)=O (stereo not drawn) the results were eLon inh -3 and GLD-1 TGE inh 1.
Screening COc1cc(C(CC(=O)N2CCCC2)c2c(OC)cc(OC)c3ccc(=O)oc23)cc(OC)c1OC (stereo not drawn) returned Bcl-xL primary 36*, eLon inh 37*, MCL1 BIM primary 38, EBV gp42 inh -12, MEX-5 binding -39*, GLD-1 TGE inh 55* and E coli Lon conf 14.
CN(C)S(=O)(=O)c1ccc(Cl)c(C(=O)NNC(=O)Cc2nc3ccccc3n2C)c1 was read as Bcl-xL primary 2, eLon inh active, MCL1 BIM primary 9, GLD-1 TGE inh 13 and E coli Lon conf 3.
For COc1cc(S(=O)(=O)NC2CCCC2)ccc1-n1cnnn1 the results were Bcl-xL primary 6, eLon inh 22*, MCL1 BIM primary 5, MEX-5 binding 1, GLD-1 TGE inh 9 and E coli Lon conf -7.
`COc1ccc2oc(C(=O)OC(C)C(=O)NC3(C#N)CCCCC3)c(C)c2c1` (stereo not drawn) gave Bcl-xL primary 4, eLon inh -1, MCL1 BIM primary 3, MEX-5 binding 1 and GLD-1 TGE inh 4.
COc1ccc(C(CC(=O)N2CCCCC2)c2c(OC)cc(OC)c3c(-c4ccccc4)cc(=O)oc23)cc1 (stereo not drawn) was read as Bcl-xL primary 11, eLon inh 17, MCL1 BIM primary 32, EBV gp42 inh 34, MEX-5 binding 3 and GLD-1 TGE inh 5.
CCN(CC)C(=O)CN(c1ccc2c(c1)OCO2)S(C)(=O)=O was read as Bcl-xL primary -1, eLon inh -6, MCL1 BIM primary 3, EBV gp42 inh -13, MEX-5 binding 2 and GLD-1 TGE inh 1.
Screening COC(=O)c1coc(-c2ccc(C)cc2)c1C(=O)OC returned Bcl-xL primary 4, eLon inh -8, MCL1 BIM primary 4, EBV gp42 inh -3, MEX-5 binding -3 and GLD-1 TGE inh -1.
Cc1ccc(-c2nnc3n2CCCCC3)cc1 was read as Bcl-xL primary 7, eLon inh -1, MCL1 BIM primary 2, EBV gp42 inh -4, MEX-5 binding 0 and GLD-1 TGE inh 2.
Screening Cc1cc2nc3c(=O)[nH]c(=O)[nH]c3nc2c([N+](=O)[O-])c1N returned eLon inh 95*, EBV gp42 inh 150* and E coli Lon conf 182*.
Screening NC(=O)CCC(C(=O)O)N1C(=O)c2ccc(O)cc2C1=O (stereo not drawn) returned Bcl-xL primary 2, eLon inh 11, MCL1 BIM primary 4, EBV gp42 inh 3, MEX-5 binding -1 and GLD-1 TGE inh 7.
For COc1ccc(CN2CCNC(=O)C2CC(=O)N(C)CCC2CCOCC2)c(OC)c1 (stereo not drawn) the results were Bcl-xL primary 4, eLon inh 4, MCL1 BIM primary 6, MEX-5 binding -2 and GLD-1 TGE inh 2.
Screening CSc1ncccc1C(=O)N1CCN(S(=O)(=O)c2ccc(C)cc2)CC1 returned Bcl-xL primary 9, eLon inh 17*, MCL1 BIM primary 7, MEX-5 binding 3, GLD-1 TGE inh 5 and E coli Lon conf 0.
For O=C(O)CC(NNC(=O)c1ccccc1)C(=O)Nc1cccc([N+](=O)[O-])c1 (stereo not drawn) the results were Bcl-xL primary -2, eLon inh 16*, MCL1 BIM primary -2, EBV gp42 inh -16, MEX-5 binding -3, GLD-1 TGE inh 4 and E coli Lon conf 12.
Screening CC1C(=O)N(Cc2cn(CCC3OCCCO3)nn2)CCS(=O)(=O)N1Cc1ccc(-c2ccccc2)cc1 (stereo not drawn) returned eLon inh 6.
Screening CC1CCC(NC(=O)c2ccc(NC(=O)CC3SC(N4CCCC4)=NC3=O)cc2)CC1 (stereo not drawn) returned Bcl-xL primary 4, eLon inh 1, MCL1 BIM primary 4, MEX-5 binding 4 and GLD-1 TGE inh -2.
`Nc1cc2nc[nH]c2cc1N` gave eLon inh 18*, EBV gp42 inh -19, MEX-5 binding 1 and E coli Lon conf 0.
`N#C/C(=C\c1ccc(-c2nc3ccccc3s2)o1)C(N)=O` gave Bcl-xL primary 19, eLon inh -17, MCL1 BIM primary 18, EBV gp42 inh -19, MEX-5 binding -8 and GLD-1 TGE inh -3.
For CCN(CC(=O)Nc1c(F)cccc1F)C(=O)/C=C/c1ccc2c(c1)OCO2 the results were Bcl-xL primary -7, eLon inh 1, MCL1 BIM primary -7, MEX-5 binding 2 and GLD-1 TGE inh 5.
`O=C1CC(=O)CC(c2ccccc2Cl)C1` gave Bcl-xL primary 2, eLon inh 30*, MCL1 BIM primary 2, EBV gp42 inh -14, MEX-5 binding 1, GLD-1 TGE inh -2 and E coli Lon conf 2.
Screening CCCC(c1nnnn1CCOC)N1CCN(C(=O)c2ccco2)CC1 (stereo not drawn) returned Bcl-xL primary 12, eLon inh 29*, MCL1 BIM primary 15, EBV gp42 inh -15, MEX-5 binding 1, GLD-1 TGE inh -4 and E coli Lon conf -7.
`O=[N+]([O-])c1cc(-c2ccc(/C=N/c3nc4ccccn4c3-c3ccco3)o2)ccc1Cl` gave Bcl-xL primary 25, eLon inh 27*, MCL1 BIM primary 30, EBV gp42 inh 9, MEX-5 binding 0, GLD-1 TGE inh 26 and E coli Lon conf 12.
C=CCn1c(Sc2nc(C)cs2)nc2c1c(=O)[nH]c(=O)n2C was read as Bcl-xL primary 5, eLon inh 22*, MCL1 BIM primary 4, EBV gp42 inh 6, MEX-5 binding 2, GLD-1 TGE inh 1 and E coli Lon conf 3.
`COc1ccc(N2C(=O)CS(=O)C(c3ccccc3)C2=O)cc1` (stereo not drawn) gave Bcl-xL primary 12, eLon inh 24*, MCL1 BIM primary 4, EBV gp42 inh -16, MEX-5 binding 6, GLD-1 TGE inh 16 and E coli Lon conf 31*.
For CCN(CC)C(=O)[C@H]1CC(CC(=O)NCCN2CCOCC2)C(=O)N2CCc3c([nH]c4ccc(OC)cc34)[C@]12C (stereo partly drawn) the results were eLon inh -3.
Screening CCOC(=O)[C@H]1[C@H]2COc3ccc(OC)cc3[C@@H]2N2C(=O)CN(C)C(=O)[C@@]12C returned Bcl-xL primary 4, eLon inh -2, MCL1 BIM primary 3 and GLD-1 TGE inh 0.
`CCOc1cc(CNC2CCCC2)cc(Cl)c1OCc1ccc(F)cc1` gave Bcl-xL primary 1, eLon inh -7, MCL1 BIM primary 4, EBV gp42 inh -4, MEX-5 binding 2 and GLD-1 TGE inh 1.
For COc1ccc(C(NC(=O)CNC(C)=O)C(=O)Nc2ccc3c(c2)OCCO3)cc1 (stereo not drawn) the results were Bcl-xL primary 5, eLon inh 14*, MCL1 BIM primary 5, EBV gp42 inh -3, MEX-5 binding 1, GLD-1 TGE inh 4 and E coli Lon conf -22.
Cc1ccc(C2OC34CCCCCC3C(C#N)(C(=N)O4)C2(C#N)C#N)cc1 (stereo not drawn) was read as Bcl-xL primary 23, eLon inh 16, MCL1 BIM primary 30, EBV gp42 inh 11, MEX-5 binding -7 and GLD-1 TGE inh 16.
O=S(=O)(c1cccs1)N1CN(Cc2cccs2)c2nc3ccccc3nc21 was read as Bcl-xL primary 2, eLon inh 18*, MCL1 BIM primary 5, EBV gp42 inh -34, MEX-5 binding -2, GLD-1 TGE inh 3 and E coli Lon conf -34.
